Test results reported in PubChem BioAssay AID774 (SRMLSC, 2007).
The whole screen tested about 65,000 compounds, of which about 15 (0.02%) were called active.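 The calls were made as follows: active = single-dose screening hits from any of four coupled enzyme assays that gave an IC50 when retested across doses; inconclusive = no clear call, values can overlap the other calls; inactive = the rest.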 The list is a sample of the results.

test: inhibitors of PK/LDH coupling enzymes, profiling panel, artefact control, biochemical, MLSMR library (AID 774); conditions: coupled PK/LDH NADH assays, four targets; at 10 µM; hits give high values;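 also: the DPM-DC format reads NADH fluorescence rather than 340 nm absorbance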

| SMILES | inhibition |
| --- | --- |
| COc1cc(OC)cc(C(=O)Nc2ccc(-c3nc4ccccc4o3)c(O)c2)c1 | 9% (inactive) |
| CC1(C)C(=O)Nc2ccccc2N1C(=O)COC(=O)Cn1cnc2ccccc2c1=O | 11% (inactive) |
| CC1CCCCC1NC(=O)CCS(=O)(=O)c1cccc2nonc12 (configuration not stated) | 2% (inactive) |
| c1csc(CN2CCN(Cc3cccs3)C2c2cccs2)c1 | 5% (inactive) |
| O=C(CSc1nnc(Cc2ccccc2)n1-c1ccccc1)N1CCOCC1 | 5% (inactive) |
| CCc1c(O)nc(SCC(=O)N2CCCCC2)n(-c2ccccc2C)c1=O | 11% (inactive) |
| O=C(NC1CCN(Cc2ccccc2)CC1)c1ccccc1F | 1% (inactive) |
| Cc1ccc(NC(=O)c2cc(-c3ccc(C)o3)nc3ccccc23)nc1 | 5% (inactive) |
| CCOC(=O)C1CCN(C(=O)Cc2c(C(=O)O)[nH]c3ccccc23)CC1 | 1% (inactive) |
| Cc1ccn2cc(C(=O)NC3CCN(Cc4ccccc4)CC3)nc2c1 | 4% (inactive) |
| CC1Cc2ccccc2N1C(=O)CSc1nc2ccccc2o1 (configuration not stated) | 4% (inactive) |
| COC(=O)CN(c1cccc(C(C)=O)c1)S(C)(=O)=O | 6% (inactive) |
| C[N+](C)(C)CCOP(=O)([O-])OC[C@H](O)CO | 2% (inactive) |
| COc1ccc(OC)c(C(=O)c2coc3ccc(OC)cc23)c1 | 0% (inactive) |
| Cc1cc(C)nc(NC2=NCC(=O)N2c2ccc(Cl)cc2)n1 | 2% (inactive) |
| Nc1ccc(-n2nncc2-c2ccco2)cc1 | 3% (inactive) |
| CCOC(=O)CSc1nnc(CNC(=O)c2ccco2)n1-c1ccc(F)cc1 | 5% (inactive) |
| CCOC(=O)C1C(=O)NC(N2CCN(c3ccccc3)CC2)=NC1c1ccco1 (configuration not stated) | 7% (inactive) |
| O=C(O)C1CCCN1S(=O)(=O)c1ccc2c(c1)CCC2 (configuration not stated) | 8% (inactive) |
| CNC(=O)n1ccc(C(=O)N2CCCCC2)n1 | 2% (inactive) |
| Cc1ccc(-c2ccc(=O)n(CC(=O)NCCCN3CCCCC3)n2)cc1 | 8% (inactive) |
| CN(Cc1ccccc1)c1nc2c(c(=O)[nH]c(=O)n2C)n1CCSc1nc2ccccc2[nH]1 | 4% (inactive) |
| COC(=O)C(C)N(C#N)c1nc(C)nc(C)n1 (configuration not stated) | 9% (inactive) |
| CCOc1ccc(NC(=O)Nc2ccc(N(C)C(C)=O)cc2)cc1 | 4% (inactive) |
| CC(c1ccco1)N(C(=O)c1ccc(S(=O)(=O)N2CCCCC2)cc1)c1ccccn1 (configuration not stated) | 1% (inactive) |
| Cc1ccc(-c2nc(COC(=O)c3c(C)noc3C)cs2)cc1 | 7% (inactive) |

| SMILES | inhibition |
| --- | --- |
| COc1ccc(OCc2cccc(C(=O)N3CCCC3)c2)cc1 | 9% (inactive) |
| CCOC(=O)N1CCN(C(=O)c2ccc(CN(c3ccc(C)c(C)c3)S(C)(=O)=O)cc2)CC1 | 2% (inactive) |
| CCOC(=O)N1CCN(C(=O)COc2ccc(Br)cc2)CC1 | 5% (inactive) |
| COc1ccccc1C(=O)N1CCN=C1SCc1cccnc1 | 2% (inactive) |
| Cn1c(=O)[nH]c(=O)c2c1nc(CN(Cc1ccccc1)Cc1ccccc1)n2CCN1CCOCC1 | 0% (inactive) |
| CCOC(=O)c1nnn(-c2nc(OC)nc(N(C)C)n2)c1-c1ccccc1 | 6% (inactive) |
| O=C(CSc1nc2ccccc2o1)N1CCN(c2ccc(Cl)cc2)CC1 | 3% (inactive) |
| CCOC(=O)N1CCN(C(=O)CN(C2CCCCC2)S(C)(=O)=O)CC1 | 3% (inactive) |
| O=C(C1CCN(CC2CCCCC2)CC1)N1CCCC1 | 17% (inactive) |
| O=C(CS(=O)(=O)c1cn(Cc2ccc(Cl)cc2)c2ccccc12)N1CCOCC1 | 1% (inactive) |
| CC1CN(c2cc(=O)n(-c3cccc(Br)c3)c(=O)[nH]2)CC(C)O1 (configuration not stated) | 2% (inactive) |
| OC(COc1cccc(OCC(O)CN2CCCC2)c1)CN1CCCC1 (configuration not stated) | 3% (inactive) |
| COc1ccc(C2CC(c3ccc(C)cc3)Nc3nc(N)nn32)cc1 (configuration not stated) | 1% (inactive) |
| CCOc1ccc(-c2nnn(CC(=O)N3CCN(c4ccc(F)cc4)CC3)n2)cc1OCC | 1% (inactive) |
| COc1ccccc1Cc1nc(-c2ccc(C)cc2)no1 | 1% (inactive) |
| Cc1cc(=O)[nH]c(=S)[nH]1 | 0% (inactive) |
| COc1ccccc1C1/C(=C(/O)c2ccc(OC(C)C)cc2)C(=O)C(=O)N1c1cc(C)on1 (configuration not stated) | 5% (inactive) |
| OCCCNC(c1ccccc1)c1ccc(O)cc1 (configuration not stated) | 6% (inactive) |
| Cc1cc(C(F)(F)F)nn1CC(=O)N1CCCC1 | 2% (inactive) |
| CCOC(=O)Cn1c(SC)nc2sc3c(c2c1=O)CC(C)(C)OC3 | 4% (inactive) |
| COCCNC(=O)c1ccccc1-c1nc(-c2ccccc2Cl)no1 | 4% (inactive) |
| Cc1nc(CNS(=O)(=O)c2cccnc2)cs1 | 5% (inactive) |
| Cc1cc(C)nc(N(C#N)CC(=O)Nc2ccccc2)n1 | 7% (inactive) |
| COc1ccc(-c2noc(CN(C)S(=O)(=O)c3ccc(C)cc3)n2)cc1 | 6% (inactive) |
| CN1CCN(S(=O)(=O)c2ccc(NC(=O)c3ccco3)cc2)CC1 | 2% (inactive) |
| CCOc1ccc(CN(Cc2ccco2)C(c2cccs2)c2nnnn2C(C)(C)C)cc1 (configuration not stated) | 1% (inactive) |

| SMILES | inhibition |
| --- | --- |
| CCOC(=O)c1ccc(N2C(=O)CC(N3CC(C)OC(C)C3)C2=O)cc1 (configuration not stated) | 3% (inactive) |
| CC(=O)Nc1ccc(S(=O)(=O)N2CCN(C3CCCCCCC3)CC2)cc1 | 6% (inactive) |
| CC(C)(C)c1ccc(C(=O)NCCC(=O)NCc2ccco2)cc1 | 6% (inactive) |
| CCSC1(SCC)N=C(N)C2(C#N)C(c3ccccc3)NC(C)=CC12C#N (configuration not stated) | 1% (inactive) |
| COc1ccccc1-n1nnnc1S(=O)(=O)Cc1ccc(Cl)cc1 | 5% (inactive) |
| Cc1noc(C)c1S(=O)(=O)N(CC(=O)Nc1ccc2c(c1)OCCO2)c1ccc(C(C)C)cc1 | 8% (inactive) |
| CCCCOC(=O)c1[nH]c(C)c(C(=O)OC)c1C | 1% (inactive) |
| CC(Oc1ccc(Cl)cc1)C(=O)Nc1ncccn1 (configuration not stated) | 5% (inactive) |
| Cc1noc(C)c1CSc1nc2cc(S(=O)(=O)N3CCOCC3)ccc2o1 | 4% (inactive) |
| O=C1CCC(=O)N1CCOP1(=O)COc2ccccc2OC1 | 4% (inactive) |
| O=C(NCc1ccc2c(c1)OCO2)c1cc2c(s1)CS(=O)(=O)C2 | 6% (inactive) |
| CCCOP(=O)(c1ccc(N(C)C)cc1)C(O)c1cc(OC)c(OC)c(OC)c1 (configuration not stated) | 2% (inactive) |
| CSc1nc(C)nc2c1c(=O)n(C)c(=O)n2C | 5% (inactive) |
| Cc1nc(NCc2ccccc2)c(C(N)=O)c2c1COC(C)(C)C2 | 11% (inactive) |
| CCN(CC)CCNC(=O)C1c2ccccc2C(=O)N(C)C1c1cn(C)c2ccccc12 (configuration not stated) | 6% (inactive) |
| CCOc1cc(C(=O)N2CCc3cc(OC)c(OC)cc3C2)ccc1OC(F)F | 7% (inactive) |
| Cc1cc(N2CCCC2)n2nc(C)c(-c3ccccc3)c2n1 | 8% (inactive) |
| CSCCC(NC(N)=O)C(=O)N(C)CC(=O)Nc1ccc(C)cc1 (configuration not stated) | 8% (inactive) |
| CC(NCCO)C(=O)C12CC3CC(CC(C3)C1)C2 (configuration not stated) | 4% (inactive) |
| O=P(O)(CP(=O)(c1ccccc1)c1ccccc1)c1ccccc1 | 6% (inactive) |
| COC(=O)c1cc(NC(=O)CN2CCC(C(N)=O)(N3CCCCC3)CC2)cc(C(=O)OC)c1 | 4% (inactive) |
| ON=C1/C(=N\O)CC2(C/C1=N/O)OCCO2 | 2% (inactive) |
| CCc1ccccc1NC(=O)CSc1nnc([C@@H](NC(=O)OC(C)(C)C)C(C)CC)o1 (some centres not stated) | 5% (inactive) |
| COc1ccc(-n2ncc3c(N4CCc5ccccc54)ncnc32)cc1 | 6% (inactive) |
| CCOc1ccc(S(=O)(=O)N(CC(=O)O)c2ccccc2)cc1 | 1% (inactive) |
| CCOc1cccc(NC(=O)CC#N)c1 | 6% (inactive) |

| SMILES | inhibition |
| --- | --- |
| COC(=O)c1sccc1NC(=O)c1csc2c1CCCC2 | 5% (inactive) |
| CCOC(=O)CNC(=O)CSc1nnc(COc2ccc(Cl)cc2)n1CC | 8% (inactive) |
| N#Cc1ccc(OCCN2C(=O)NC3(CCSC3)C2=O)cc1 (configuration not stated) | 14% (inactive) |
| CS(=O)(=O)N(Cc1nc2sc3c(c2c(=O)[nH]1)CCCC3)C1CCCCC1 | 3% (inactive) |
| CCn1nc(NC(=O)c2ccco2)c2cc3ccc(C)cc3nc21 | 9% (inactive) |
| N#CC(C(=O)c1ccc(S(=O)(=O)N2CCCCCC2)cc1)c1nc2ccccc2[nH]1 (configuration not stated) | 8% (inactive) |
| CC(=O)N(Cc1cccs1)C1CCOC(C)(C)C1 (configuration not stated) | 5% (inactive) |
| CCn1c(NCCc2ccc(OC)c(OC)c2)nc2c1c(=O)n(C)c(=O)n2C | 7% (inactive) |
| Nc1nc(SCCOc2ccccc2)n[nH]1 | 1% (inactive) |
| N#C/C=C\Oc1ccc(Cl)cc1N | 7% (inactive) |
| Cc1nnc(NC(=O)CSc2nccn2-c2cccc(C)c2C)s1 | 5% (inactive) |
| O=C(NCc1ccco1)c1cc2sccc2n1Cc1ccc(F)cc1 | 5% (inactive) |
| CCOc1ccc(-c2cn(S(=O)(=O)c3cccc4nsnc34)nc2N)cc1 | 5% (inactive) |
| O=C(CCn1c(=O)[nH]c2ccccc2c1=O)NCCCN1CCN(c2cccc(Cl)c2)CC1 | 1% (inactive) |
| CC1=CC(C)(C)N(C(=O)CSc2nccn2C)c2cc(C)ccc21 | 0% (inactive) |
| O=C(O)CCSc1nnc(-c2ccccc2)n1-c1ccccc1 | 4% (inactive) |
| CSc1nnc(CNC(=O)c2ccccc2)n1-c1ccc(F)cc1 | 0% (inactive) |
| CC(NC(=O)Nc1ccccc1)c1ccccc1 (configuration not stated) | 10% (inactive) |
| CC(=O)c1cc(C#N)c(SCC(=O)C(C)(C)C)nc1C | 1% (inactive) |
| COc1cccc(NC(=O)Nc2nnc(N3CCCCC3C)s2)c1 (configuration not stated) | 7% (inactive) |
| CCCn1cc(SCC(N)=O)c2ccccc21 | 1% (inactive) |
| COc1ccc(S(=O)(=O)N2CCC(C(=O)N3CCc4ccccc4C3)CC2)cc1OC | 2% (inactive) |
| CCOC(=O)N1CCC(O)(c2cc(C)c(C)cc2C)CC1 | 3% (inactive) |
| O=C(CNS(=O)(=O)c1ccc(Br)s1)NCc1ccc2c(c1)OCO2 | 5% (inactive) |
